Experimental data reported in PubChem BioAssay AID1273 (Columbia University Molecular Screening Center, 2008).
About 1,200 (0.92%) of roughly 130,000 compounds were called active. This is one part of a sample in which actives are shown more often than they occur.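 The calls were made as follows: active = inhibition above the mean plus 3 SD, with well images judged a real hit on visual review (cut at about 60% in these data, passing the limit was not always enough); inconclusive = inhibition over the cutoff but images rejected on review; inactive = inhibition not above the cutoff.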

Test: insulin gene promoter suppression in islet cells – imaging, TRM-6 cells (human fetal islet line), eGFP reporter, cell count, primary screen (AID 1273;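 as to normalized cell count: cells exposed to compound for 48 h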)
Details: at 2 µM, reporter expression induced with tamoxifen; inhibition: stronger effect = higher value; normalized cell count: measured here: cell count, toxicity
With `Cc1ccc(S(=O)(=O)c2ccc(Oc3ccccc3)cc2)cc1` the inhibition was -87.1% (inactive) and the normalized cell count was 116%. With `O=C(NNc1cc(Cl)ccc1Cl)c1cccnc1Cl` the inhibition was 11.1% (inactive) and the normalized cell count was 114%. In the case of `Cc1ccccc1N1C(=O)C(Oc2ccc(Cl)cc2)C1CNCC1CCCO1` (centres undefined), the inhibition is reported as -11.8% (inactive) and the normalized cell count is reported as 94.4%. With `CCCCOC(=O)Nc1nccs1` the inhibition was 93.8% (active) and the normalized cell count was 53.2%. For `O=c1c([N+](=O)[O-])cc(C(F)(F)F)cn1Cc1cccc(Cl)c1`, the inhibition was -10.7% (inactive) and the normalized cell count was 66.7%. For `Cc1ccccc1NC(=O)c1nn(-c2ccc(F)c(F)c2)ccc1=O`, the inhibition was 25% (inactive) and the normalized cell count was 93.8%. In the case of `CCOC(=O)C1(Cc2ccc(Cl)cc2)CCN(C(=O)C2=NNC(=O)CC2)CC1`, the inhibition is reported as -46.1% (inactive) and the normalized cell count is reported as 93.7%. In the case of `Cc1cccc(C)c1NC(=S)N(Cc1cccnc1)Cc1ccccc1Cl`, the inhibition is reported as -60% (inactive) and the normalized cell count is reported as 73.3%. In the case of `Cc1c(Nc2nc3ccccc3nc2NS(=O)(=O)c2cccs2)c(=O)n(-c2ccccc2)n1C`, the inhibition is reported as 75% (active) and the normalized cell count is reported as 38.1%. With `CCOC(=O)c1ccccc1NC(=O)CSc1nc2ccccc2c(=O)[nH]1` the inhibition was -83.3% (inactive) and the normalized cell count was 180%. For `O=[N+]([O-])/C(N=Nc1ccccc1)=N\Nc1ccccc1`, the inhibition was 7.14% (inactive) and the normalized cell count was 142%. In the case of `CCN(CC)CCNC(=O)c1sc2ncn(CC(=O)Nc3ccc(C)c(Cl)c3)c(=O)c2c1C`, the inhibition is reported as -14.3% (inactive) and the normalized cell count is reported as 89.6%. In the case of `CCC(=O)N1CCC(C(N)=O)(N2CCCCC2)CC1`, the inhibition is reported as 33.3% (inactive) and the normalized cell count is reported as 108%. In the case of `Cc1nc2ccccc2cc1C(=O)N/N=C/c1ccc([N+](=O)[O-])cc1`, the inhibition is reported as 75% (active) and the normalized cell count is reported as 81%. In the case of `CCCCCN1CC(O)=C(c2ccccc2)C1=N`, the inhibition is reported as 9.59% (inactive) and the normalized cell count is reported as 61.8%. With `COC(=O)c1cc(C)sc1NC(=O)CC1Nc2ccccc2NC1=O` (centres undefined) the inhibition was 40.5% (inactive) and the normalized cell count was 145%. With `NC(=S)N/N=C/c1ccc([N+](=O)[O-])cc1` the inhibition was -36.4% (inactive) and the normalized cell count was 109%. For `COC(=O)C1=C(C)N(C)C(=S)NC1c1cc(OC)ccc1OC` (centres undefined), the inhibition was 23.1% (inactive) and the normalized cell count was 118%. In the case of `CC(NC(=S)NC1CCCCC1)C(c1ccccc1)N1CCOCC1` (centres undefined), the inhibition is reported as -38.9% (inactive) and the normalized cell count is reported as 111%. For `COC(=O)CC1=NN(c2ccccc2)C(=O)C1`, the inhibition was 0% (inactive) and the normalized cell count was 102%. With `CCOC(=O)Cc1ncccc1C(=O)Nc1ccc(OC(F)(F)F)cc1` the inhibition was 0% (inactive) and the normalized cell count was 62.2%. With `O=C(Nc1ccc(-c2ccc3nncn3n2)cc1)C1CCCCC1` the inhibition was -25% (inactive) and the normalized cell count was 193%. For `C=C(C)Cn1c(C)cc(C)c(S(=O)(=O)c2ccccc2C)c1=O`, the inhibition was 78.4% (active) and the normalized cell count was 40.9%. For `CCCc1nc2scc(-c3ccc(C)cc3)c2c(=O)n1N`, the inhibition was 81.5% (active) and the normalized cell count was 78.3%. For `CCCC(NC(=O)c1ccccc1)c1nc2ccccc2n1Cc1ccc(C(=O)OC)o1` (centres undefined), the inhibition was -17.5% (inactive) and the normalized cell count was 206%. With `O=C(CSc1nc2ccccc2[nH]1)c1cccs1` the inhibition was 42.9% (inactive) and the normalized cell count was 105%. For `CC(=O)c1cccc(NC(=O)N2CCCC2C(=O)NCCc2ccccc2)c1` (centres undefined), the inhibition was 82.1% (active) and the normalized cell count was 27.6%. With `CC(=O)c1cnc(SCC(=O)O)nc1C` the inhibition was 26.7% (inactive) and the normalized cell count was 105%. With `Cc1nnc(SCC(=O)N2CCN(c3ccccc3)CC2)n1-c1ccccc1` the inhibition was -41% (inactive) and the normalized cell count was 117%. With `CCOc1ccc(CCN2C(=O)c3cccnc3C2=O)cc1OCC` the inhibition was 68.4% (active) and the normalized cell count was 94.8%. In the case of `Cc1cccc(N2CC(C)Cn3c2nc2c3c(=O)n(CC(=O)OCc3ccccc3)c(=O)n2C)c1` (centres undefined), the inhibition is reported as 87.5% (active) and the normalized cell count is reported as 63.7%. In the case of `Brc1ccc(-c2nnc(-c3ccccc3)o2)o1`, the inhibition is reported as 19.1% (inactive) and the normalized cell count is reported as 142%. With `CN(C)C=NC(=O)c1cccn1-c1ncc(C(F)(F)F)cc1Cl` the inhibition was 31.2% (inactive) and the normalized cell count was 84.7%. With `Cc1cccc(NC(=O)CN2C(=O)c3ccccc3C2=O)c1C` the inhibition was -28.6% (inactive) and the normalized cell count was 79%. With `c1ccc(C2=Nc3cccc4cccc(c34)N2)cc1` the inhibition was -73.5% (inactive) and the normalized cell count was 133%. In the case of `Cc1ccc(Nc2nnc(SCc3ccccc3)s2)cc1`, the inhibition is reported as 100% (active) and the normalized cell count is reported as 9.38%. In the case of `Cc1nn(-c2ccccc2)c(Cl)c1/C=C/C(=O)c1ccc(O)cc1`, the inhibition is reported as -70.4% (inactive) and the normalized cell count is reported as 111%. For `CN(C)c1ccc(/C=N\S(=O)(=O)c2ccccc2)cc1`, the inhibition was -39.5% (inactive) and the normalized cell count was 46.9%. In the case of `Cc1cccc(N(C(=O)Cc2cccs2)C(C(=O)NC2CCCC2)c2ccsc2)c1` (centres undefined), the inhibition is reported as -23.3% (inactive) and the normalized cell count is reported as 119%. In the case of `O=C(CSc1nnnn1-c1ccc2c(c1)CCC2)Nc1ccc2c(c1)OCCO2`, the inhibition is reported as 28.6% (inactive) and the normalized cell count is reported as 88.2%. With `CCCCn1c(CN2CCN(CCO)CC2)nc2ccccc21` the inhibition was -68.6% (inactive) and the normalized cell count was 100%. In the case of `CC1CCN(CCC(=O)Nc2ccccc2)CC1`, the inhibition is reported as 78.6% (active) and the normalized cell count is reported as 39.9%. In the case of `Cc1cccc(NC(=O)COc2ccccc2C)n1`, the inhibition is reported as -406% (inactive) and the normalized cell count is reported as 56.6%. For `Cc1ccc(N(C(=O)c2ccc(CN3CCOCC3)o2)C(C(=O)NCCC(C)C)c2cccs2)c(C)c1` (centres undefined), the inhibition was 8.11% (inactive) and the normalized cell count was 114%. With `Cc1ccc(Cl)c(NC(=O)CN2CCN(C=O)CC2)c1` the inhibition was -71.4% (inactive) and the normalized cell count was 117%. With `COc1ccc([N+](=O)[O-])cc1NC(=O)COC(=O)/C=C/c1ccco1` the inhibition was -14.3% (inactive) and the normalized cell count was 128%. For `CCN(CC)CCn1c2ccc(Cl)cc2c2nc(C)sc21`, the inhibition was 46.1% (inactive) and the normalized cell count was 78.6%. In the case of `CCOC12CC(C)(C)CC(C)(CC3=C1C(=O)CC(C)(C)C3)C2` (centres undefined), the inhibition is reported as 73.7% (active) and the normalized cell count is reported as 4.89%. With `NC(=O)c1ccc(CN2CCC(Cc3ccccc3)CC2)cc1` the inhibition was -347% (inactive) and the normalized cell count was 40.1%. For `Cc1ccc(O/C=C2\OC(=O)c3ccccc32)cc1`, the inhibition was 81.2% (active) and the normalized cell count was 93%. In the case of `O=C(CCN1C(=O)c2ccncc2C1=O)Nc1cc(F)ccc1F`, the inhibition is reported as 25% (inactive) and the normalized cell count is reported as 92%. For `COCc1cc(C(C)=O)ccc1OC`, the inhibition was 30.8% (inactive) and the normalized cell count was 97.5%. For `CCSC1=NCCN1S(=O)(=O)c1ccc(F)cc1`, the inhibition was 7.69% (inactive) and the normalized cell count was 130%. In the case of `COc1cc(C(=O)Nc2nccs2)cc(OC)c1OC`, the inhibition is reported as -25.3% (inactive) and the normalized cell count is reported as 97.1%. For `C/C(=C\C(=O)c1cccnc1)Nc1ccc(C)c(C)c1`, the inhibition was 85.7% (active) and the normalized cell count was 74%. With `C=CCC1(CC=C)CCCN1C(=O)CC1C(=O)NCCN1Cc1ccccc1OC` (centres undefined) the inhibition was 20% (inactive) and the normalized cell count was 91.1%. For `COC(=O)C1=C(C)N(c2ccc(Br)cc2)C(=O)/C1=C\c1ccco1`, the inhibition was 25.6% (inactive) and the normalized cell count was 98.3%. With `Cc1ccc(NC(=O)CSc2nnc(-c3cnccn3)n2Cc2ccco2)cc1C` the inhibition was -21.6% (inactive) and the normalized cell count was 100%. For `CCOC(=O)c1sc(NC(=O)CSc2nc(O)c(Cc3ccccc3)c(=O)[nH]2)nc1C`, the inhibition was -50% (inactive) and the normalized cell count was 56.7%. In the case of `O=C(CCN1C(=O)c2ccccc2C1=O)NCCCn1ccnc1`, the inhibition is reported as -16.7% (inactive) and the normalized cell count is reported as 84.2%. In the case of `S=C(Nc1ccc2c(c1)OCO2)N1CCCC1`, the inhibition is reported as -79% (inactive) and the normalized cell count is reported as 73.4%. In the case of `O=C(O)CSCC(=O)Nc1ccc(C(F)(F)F)cc1`, the inhibition is reported as 29.4% (inactive) and the normalized cell count is reported as 92.1%. In the case of `O=CN1CCN(C2CC(=O)N(c3ccc4c(c3)OCO4)C2=O)CC1` (centres undefined), the inhibition is reported as 20.9% (inactive) and the normalized cell count is reported as 129%. With `COc1ccc(N2CCN(c3ccc([N+](=O)[O-])cc3Cl)CC2)cc1` the inhibition was 7.69% (inactive) and the normalized cell count was 106%. For `COc1cccc(NC(=O)c2ccc(Cn3cc([N+](=O)[O-])cn3)o2)c1`, the inhibition was -11.1% (inactive) and the normalized cell count was 79.5%. For `COC(=O)c1ccc(Cc2ccccc2)o1`, the inhibition was 92.9% (active) and the normalized cell count was 83.1%. In the case of `CCc1ccc(/C=C2\SC(N3CCOCC3)=NC2=O)cc1`, the inhibition is reported as 16.7% (inactive) and the normalized cell count is reported as 199%. For `O=c1[nH]c(CN2CCOCC2)nc2scc(-c3ccccc3)c12`, the inhibition was 25% (inactive) and the normalized cell count was 148%. For `CN(C)c1nccc(NCc2ccccc2)c1C#N`, the inhibition was 40.5% (inactive) and the normalized cell count was 140%. For `Cc1cc(C)c2c(n1)nn1c(N3CCOCC3)cc(C)nc21`, the inhibition was 74.3% (active) and the normalized cell count was 60.7%. In the case of `O=C(CN1CCSCC1)N/N=C/c1ccc(Cl)cc1`, the inhibition is reported as 35.3% (inactive) and the normalized cell count is reported as 92.4%. In the case of `COC(=O)C(CC(=O)Nc1cc(C)ccc1C)Nc1ccccc1OC` (centres undefined), the inhibition is reported as 7.14% (inactive) and the normalized cell count is reported as 131%. In the case of `Cc1ccc2nc(Nc3ncc4c(n3)CC(C)(C)CC4=O)nc(C)c2c1`, the inhibition is reported as -25% (inactive) and the normalized cell count is reported as 96.8%. In the case of `Cc1cc(C)c2c(n1)nn1c(N3CCN(c4cccc(Cl)c4)CC3)cc(C)nc21`, the inhibition is reported as -82.8% (inactive) and the normalized cell count is reported as 99.8%. For `CN(C)/C=C(/C(=O)c1ccccc1Cl)S(C)(=O)=O`, the inhibition was 75% (active) and the normalized cell count was 84.2%. In the case of `CC1Cc2ccccc2N1S(=O)(=O)c1c(N)n(C)c(=O)n(C)c1=O` (centres undefined), the inhibition is reported as -66.7% (inactive) and the normalized cell count is reported as 73.2%. In the case of `CN(CC(=O)NCCc1ccccn1)S(=O)(=O)c1ccc(Cl)cc1`, the inhibition is reported as -33.3% (inactive) and the normalized cell count is reported as 83.8%. With `CCCOc1ccc(NC(=O)C2CCCNC2=O)cc1` (centres undefined) the inhibition was 5.71% (inactive) and the normalized cell count was 82.1%. With `CN(C)/C=C(/C(=O)c1ccc(F)cc1)S(=O)(=O)c1ccc(F)cc1` the inhibition was 50% (inactive) and the normalized cell count was 124%. For `COc1cc(OC)cc(-c2nnc(N(C)C(=O)c3ccncc3)s2)c1`, the inhibition was 36.4% (inactive) and the normalized cell count was 156%. In the case of `O=C(O)CCCc1ccccc1`, the inhibition is reported as -23.8% (inactive) and the normalized cell count is reported as 97.5%. In the case of `CC(=O)c1cc(C#N)c(SCC(=O)C(C)(C)C)nc1C`, the inhibition is reported as 65.4% (active) and the normalized cell count is reported as 142%. In the case of `CCn1c(SCc2ccccc2)nc2c(c1=O)SCC2`, the inhibition is reported as 48.6% (inactive) and the normalized cell count is reported as 108%. With `Cc1cccc(N2C(=O)c3cccnc3C2=O)c1` the inhibition was 11.4% (inactive) and the normalized cell count was 66.7%. In the case of `COCC(=O)Nc1cc(C(=O)OC)cc(C(=O)OC)c1`, the inhibition is reported as 12.8% (inactive) and the normalized cell count is reported as 127%. In the case of `COc1ccc(N2C(=O)/C(=C\c3ccco3)N=C2SCC(N)=O)cc1Cl`, the inhibition is reported as 91.7% (active) and the normalized cell count is reported as 75.5%. With `Cc1cccc(N(C(=O)c2ccc(CN3CCOCC3)o2)C(C(=O)NC2CCCCC2)c2ccc(F)cc2)c1` (centres undefined) the inhibition was 87.5% (active) and the normalized cell count was 98.6%.
